In PubChem BioAssay (Tox21):
Inconclusive results are not listed. A call without a number means that no potency is given here. The source made the active and inactive calls. Calls come from the whole dose curve.

target: Muscarinic acetylcholine receptor M1 (Homo sapiens) (UniProt P11229); assay: Cholinergic receptor muscarinic 1 (CHRM1) small molecule antagonists, cell-based qHTS assay (AID 1963588); conditions: CHRM1-CHO antagonist mode, calcium flux fluorescence; series mostly up to 61.5 µM; note: nearly all actives have a fitted effect of over 40% in size
Sequence (P11229 whole entry, looked up): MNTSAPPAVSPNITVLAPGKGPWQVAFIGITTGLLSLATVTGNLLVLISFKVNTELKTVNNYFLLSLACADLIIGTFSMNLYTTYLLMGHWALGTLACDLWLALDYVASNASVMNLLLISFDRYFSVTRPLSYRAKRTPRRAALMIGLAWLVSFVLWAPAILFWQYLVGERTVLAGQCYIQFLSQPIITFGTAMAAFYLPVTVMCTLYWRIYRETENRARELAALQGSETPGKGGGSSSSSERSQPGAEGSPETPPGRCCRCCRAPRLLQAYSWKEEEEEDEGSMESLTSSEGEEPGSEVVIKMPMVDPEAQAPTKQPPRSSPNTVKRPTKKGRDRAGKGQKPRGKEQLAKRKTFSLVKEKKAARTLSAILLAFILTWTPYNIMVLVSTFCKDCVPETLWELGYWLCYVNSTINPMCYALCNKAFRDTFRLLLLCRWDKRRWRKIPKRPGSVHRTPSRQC
Description: National Center for Advancing Translational Sciences [NCATS]
Division of Preclinical Innovation [DPI]
U.S. Environmental Protection Agency [EPA]
National Institutes of Environmental Health Sciences [NIEHS]
National Toxicology Program [NTP]
U.S. Food and Drug Administration [FDA]
The CHRM1 is a muscarinic receptor. This receptor plays a crucial role in learning and memory processes and has long been identified as a promising therapeutic target for the improvement of cognitive decline in Alzheimer's disease (AD). The CHRM1-CHO cell line stably expressing human muscarinic acetylcholine receptor M1 (CHRM1) can be used for screening agonists and antagonists of interactions between CHRM1 and its ligands. The CHRM1-CHO Calcium Flux Assay is a homogeneous fluorescence-based assay for detecting the intracellular calcium level using FDSS kinetic plate reader system.
Tox21 Assay Protocol Summary:
CHRM1-CHO cells were dispensed at 1000 cells/3uL/well in 1536-well black-clear bottom plates using a Multidrop Dispenser. After the assay plates were incubated at a 37 C/5% CO2 incubator for 18 h, 3 uL of Dye Loading Buffer was transferred to the assay plate by a Flying Reagent Dispenser. The assay plates were incubated at 37 C for 1h. For antagonist mode, 23 nL of compounds dissolved in DMSO, positive controls or DMSO only was transferred to the assay plate by a pin tool. After 5 min incubation at room temperature, 1.5 uL of acetylcholine at 50nM was added to each well. The fluorescence intensity in the plates was measured using FDSS 7000EX kinetic plate reader for 3 min at 1 sec intervals. Each test compound was measured at 15 concentrations in three independent runs.
Potency is the fitted concentration of half-maximal effect.

SMILES | Potency
O=C1OC(=O)c2ccc3c4c(ccc1c24)C(=O)OC3=O | inactive
C=CCOCC(O)CO (stereo not given) | inactive
O=Cc1ccc(Cl)c(Cl)c1 | inactive
CSc1nnc(C(C)(C)C)c(=O)[nH]1 | inactive
CCC(OCCCOC)OC(C)=O (stereo not given) | inactive
CCC(C)=O | inactive
CC(C)CC(C)O (stereo not given) | inactive
CCCC(C)C(O)CC (stereo not given) | inactive
CC1=CC[C@H](CC=O)C1(C)C | inactive
Nc1cc(S(=O)(=O)O)cc2cc(S(=O)(=O)O)cc(O)c12 | inactive
CCCCCCS | inactive
CS(=O)(=O)O | inactive
O=C1NC2NC(=O)NC2N1 (stereo not given) | inactive
CN(C)CCOC(c1ccc(Cl)cc1)c1ccccn1 (stereo not given) | 4.6 µM (active)
C=COCCOCCOCCOC=C | inactive
CCN(Cc1cccc(S(=O)(=O)O)c1)c1ccccc1 | inactive
CCCCCCCCCCCCOCC1CO1 (stereo not given) | inactive
CC1OC1C1CCC2(C)OC2C1 (stereo not given) | inactive
CCOCCC(=O)OCC | inactive
Nc1ccc(Cl)c(N)c1 | inactive

SMILES | Potency
CC1(C)[C@H](C(=O)OCc2cccc(Oc3ccccc3)c2)[C@@H]1C=C(Cl)Cl | inactive
C=CC(=O)CC | inactive
Cc1ccc(-c2ccccc2C#N)cc1 | inactive
CC(=N\O)/C(C)=N/O | inactive
c1ccc(CNc2ncnc3c2ncn3C2CCCCO2)cc1 (stereo not given) | inactive
N#CCN(CC#N)CCN(CC#N)CC#N | inactive
c1ccc2cnncc2c1 | inactive
O=C1c2c(O)ccc(Nc3ccc(CCO)cc3)c2C(=O)c2c([N+](=O)[O-])ccc(O)c21 | inactive
Cc1ccc(Nc2ccc(O)c3c2C(=O)c2ccccc2C3=O)cc1 | inactive
Cc1sccc1Br | inactive
O=Cc1cccc([N+](=O)[O-])c1 | inactive
C[Si]1(C)O[Si](C)(C)O[Si](C)(C)O[Si](C)(C)O[Si](C)(C)O1 | inactive
CC(=O)C1(C)CC2=C(CCCC2(C)C)CC1C (stereo not given) | inactive
Cc1cc(N)n(-c2ccccc2)n1 | inactive
C[C@H]1C[C@@H](O)CC(C)(C)C1 | inactive
O=S(=O)(Oc1ccc(Cl)cc1Cl)c1ccccc1 | inactive
CC(C)c1cccc(C(C)C)c1N | inactive
CCN(CC)CC(=O)Oc1ccc(NC(C)=O)cc1 | inactive
Cc1cc(N)no1 | inactive
CCCCCC/C(C=O)=C\c1ccccc1 | inactive
